Screening data: PubChem, Broad Institute
HSF1 inh: HSF1 inhibition; NIH3T3-HGL HSE-luciferase, MG132-induced, luminescence 8 h; hits give low values; activity change, negative = inhibition, % at 7.5 µM (by protocol); hit rate 0.77% among 300,000; AID 2098;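 active = more than half of replicate wells show activity change below -50%, luminescence cut by over half; inconclusive = some wells, but at most half, below -50%; inactive = no replicate well below -50%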;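 note: luciferase reports HSF-1 transcriptional activity via heat shock element; 0% = median of DMSO wells and -100% = zero luminescence signal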
esBAF inh: inhibitors of esBAF chromatin remodeling in mouse ES cells; AID 602393; reporter increase, % at 12.5 µM; Bmi1-luciferase knock-in reporter, 24 h; 100% = twice the neutral-well signal; hit rate 2% among 350,000; in the data active = activation above about 40%; inconclusive = no clear call, values can overlap the other calls;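 note: 0% = median of the plate's neutral control wells and 100% = double that signal; a rise in the Bmi1 reporter signal indicates esBAF inhibition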
HSF-1 act: increases HSF-1 driven luciferase reporter signal. NIH3T3-HGL HSF-1 luciferase reporter, MG132, 8 h; 100% = twice DMSO control signal. hit rate 1.7% among 300,000. AID 504408. activation, % at 9 µM;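 active = mean replicate activation of at least 50% with a set share of replicates each reaching 50%; inconclusive = only one of those two conditions met; inactive = mean below 50% and too few replicates reaching it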;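 note: 0% = median of the neutral control wells and 100% = twice that signal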
Wnt act: activates Wnt/beta-catenin signaling in a reporter cell assay. activator, plate reader. activation, % at 9.35 µM. hit rate 1.2% among 300,000; in the data active = activation above about 30%, passing the limit was not always enough; inconclusive = no clear call, values can overlap the other calls;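 note: 0% = neutral control wells and 100% = positive control wells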
MITF TRPM1 HTS: activators of MITF-driven TRPM1 promoter activity in SK-MEL-5 cells; SK-MEL-5 TRPM1-promoter luciferase, 24 h; % of positive control, neutral wells = 0; activation, % at 12.5 µM; hit rate 0.75% among 300,000; AID 588334;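 active = mean activation of at least 80% with every replicate also reaching 80%; inconclusive = mean reaches 80% but some replicate falls short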;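 note: 0% = neutral control wells and 100% = parthenolide positive control wells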
The depositor's hits bear a star; u = inconclusive; x = no result shown; ! = a repeat was not active. In the library only some 3.9% were active in any assay of this set; here they are far more common.

SMILES	HSF1 inh	esBAF inh	HSF-1 act	Wnt act	MITF TRPM1 HTS
COc1ccc(CCC(=O)Nc2nc(-c3ccncc3)cs2)cc1	12	x	10	x	x
Cc1noc(C)c1S(=O)(=O)Nc1ccc2c(c1)C(=O)N([C@@H](C)CO)C[C@@H](C)[C@@H](CN(C)C(=O)C1CCCCC1)OCCCC[C@@H](C)O2	x	5	x	x	x
N#Cc1cc(Cl)c(NCC2CCCO2)cc1C#N (centres undefined)	49	3	89*	0	x
Cc1cc(C(=O)COC(=O)c2ccc(O)cc2)c(C)n1Cc1ccco1	42	x	49	u	u
O=C(c1nnsc1S(=O)c1ccc(Cl)cc1)N1CCOCC1 (centres undefined)	194	-87	267*	-7	-88
COc1cc(Br)cc(/C=C/c2ccc3cccc(O)c3n2)c1O	63	13	85*	8	8
CCS(=O)(=O)Nc1ccc2c(c1)C(=O)N(C)[C@@H]1CC[C@H](CC(=O)NCc3ccccc3F)O[C@H]1CO2	x	-3	x	x	x
C[C@@H]1CN([C@@H](C)CO)C(=O)c2cc(NS(=O)(=O)c3ccccc3)ccc2O[C@@H]1CN(C)C(=O)Nc1ccc(C(F)(F)F)cc1	x	-4	x	x	x
Cc1ccc(NC(=O)COC(=O)C2C3CC4OC(=O)C2C4C3)cc1 (centres undefined)	-5	-11	0	-3	-5
Cc1ccc(C)c(NC(=S)c2nc3ccccc3s2)c1	23	x	19	u	35
CCCCOc1ccc(C2C(=O)N(C3CCCCC3)CC(=O)N2CC2CCCO2)cc1 (centres undefined)	-54*	4	-63	x	-2
C[C@@H]1CN([C@H](C)CO)S(=O)(=O)c2ccc(/C=C/c3ccccc3)cc2O[C@H]1CN(C)Cc1cncnc1	x	5	x	x	x
Cc1ccccc1-c1ccc2c(c1)O[C@H](CN(C)Cc1ccncc1)[C@@H](C)CN([C@@H](C)CO)S2(=O)=O	x	-1	x	x	x
C=CCn1c(=O)c2c3c(sc2n2c(Nc4ccccc4)nnc12)CCCC3	43	1	68*	x	8
COC(=O)C[C@@H]1CC[C@H]2[C@H](COc3ccc(NC(=O)Nc4cc(C)cc(C)c4)cc3C(=O)N2C)O1	x	3	x	x	x
CN(C)C(=O)c1ccc(COc2ccccc2Br)o1	-2	62*	-7	x	65
C[C@H](CO)N1C[C@H](C)[C@@H](CN(C)Cc2ccc(-c3ccccc3)cc2)Oc2c(NC(=O)Nc3ccc4c(c3)OCO4)cccc2C1=O	x	43*!	x	15	-1
N/C(=N\OC(=O)CC1CCCCC1)c1cccc(Br)c1	19	29	45	9	6
CC(=O)Nc1ccc2nc(NC(=O)COc3ccccc3C)sc2c1	9	22	36	2	37
COc1cccc(S(=O)(=O)N[C@@H]2CC[C@H](CCn3cc(-c4ccc(F)cc4)nn3)O[C@@H]2CO)c1	x	-12	x	x	x
C[C@H]1CN([C@@H](C)CO)C(=O)c2cc(C3=CCCC3)cnc2O[C@@H]1CN(C)C(=O)C1CCCCC1	x	-2	x	x	x
Cc1c(-c2ccccc2)nnn1-c1ccc(F)cc1F	5	51*	32	10	73
O=[N+]([O-])c1ccc(Nc2nccc(Cl)n2)cc1	1	x	12	55*	x
COc1cccc(NC(=O)NCc2ccccn2)c1	4	-5	6	37*	3
C[C@@H]1CN([C@H](C)CO)C(=O)c2cccc(NS(=O)(=O)c3ccccc3)c2O[C@H]1CN(C)C(=O)NC1CCCCC1	x	-3	x	x	x
SMILES	HSF1 inh	esBAF inh	HSF-1 act	Wnt act	MITF TRPM1 HTS
Fc1ccc(-n2nnc(-c3ccccc3)n2)cc1	-1	1	-17	-1	5
CCc1sc(C(=O)Nc2ccc(N3CCOCC3)cc2)cc1C	x	x	x	-2	53
C[C@@H]1CN([C@@H](C)CO)C(=O)c2cccc(NC(=O)Nc3ccccc3)c2O[C@@H]1CN(C)C(=O)Nc1ccccc1	x	1	x	x	x
c1ccc2nc(-c3ccc(-n4ccnc4)cc3)ccc2c1	24	14	44	49*	43
Cc1ccc(SCC(=O)NC(=O)NCCC(C)C)c(C)c1	17	x	4	41*	7
Cc1cccc(NC(=S)NNC(=O)c2sccc2C)c1	29	42*	57*	x	21
CCSc1ccc(-c2cccc([N+](=O)[O-])c2)nn1	17	49*	24	28	75
COc1cc(Cl)ccc1OCc1cc(C(=O)N2CCCC(OC)C2)no1 (centres undefined)	21	75*	3	45*	55
O=C1CN(c2nc(-c3cccnc3)nc3sc4c(c23)CCCC4)CCN1	-1	23	-2	4	25
Cc1ccc(S(=O)(=O)N(C)C[C@H]2Oc3ccc(NC(=O)C4CCCCC4)cc3C(=O)N([C@H](C)CO)C[C@@H]2C)cc1	x	3	x	x	x
Cc1ccccc1NC(=O)c1nnn(-c2ccc3c(c2)OCCO3)c1N	14	x	35	36*	86*
